Data on 104 compounds can be found in ChEMBL document CHEMBL4513216, “Probing the Open Global Health Chemical Diversity Library for Multistage-Active Starting Points for Next-Generation Antimalarials” (ACS Infect Dis, 2020).

In all, about 69,000 compounds went through this assay and about 8,600 (12%) showed an effect of 50% or more. The entries come from a sample that favours strong results as a whole.

The assay concerns Plasmodium berghei. As to the kind of experiment: Screen against P. berghei liver stage (PbLuc), transformed with Luciferase, at 10uM. The class given is functional, HepG2. The conditions noted are these: tested at 10 uM.
Take `CCN(C(=O)Cn1cc(NC(=O)C(C)(C)C)cn1)c1ccccc1`: the INHIBITION came to 7.65%.
Then `Cc1cncc(C(=O)N2CCC3(CCCN(c4nncs4)C3)C2)c1` (centres undefined), with 41.2%; and `O=C(Nc1ccccc1)C1=NOC2(CCCN(C(=O)N3CCCC3)C2)C1` (centres undefined), with -8.28%.
Then `COc1ccc(C)cc1CN(C)CCCNS(C)(=O)=O`, with 23%; and `CNS(=O)(=O)CCCN(C)Cc1cc(C)ccc1OC`, with 59.1%; and `CCS(=O)(=O)CCN(C)Cc1cc(C)ccc1OC`, with 21.1%.
Then `CC(=O)N1CCN(C(=O)c2ccc3ccn(C)c3c2)CC1`, with 63.3%; and `Cn1ccc2ccc(C(=O)N3CCN(C(=O)N4CCOCC4)CC3)cc21`, with 40.1%; and `CCOC(=O)N1CCN(C(=O)c2ccc3ccn(C)c3c2)CC1`, with 38.5%.
As for `C[C@@H]1CN(C(=O)[C@H]2CCCO2)C[C@]12CCN(c1ccsc1)C2=O`, the INHIBITION was found to be 49.7%.
In the case of `COc1cc(N2CC[C@@H]3O[C@@H](c4ccncn4)C[C@H]3C2)ncn1`, the INHIBITION was determined as 73.2%.
As for `Cc1ccc(N2CC[C@@H]3O[C@@H](c4ccncn4)C[C@H]3C2)nn1`, the INHIBITION was determined as 37.8%.
Then `COc1ncccc1C(=O)N1CC[C@H]2C[C@@H](c3ccncn3)O[C@@H]2C1`, with -42.8%; and `COc1ncccc1C(=O)N1CC[C@H]2C[C@@H](C)O[C@@H]2C1`, with -40.3%.
Next, `COc1ncccc1C(=O)N1CC[C@H]2C[C@H](c3ccncn3)O[C@@H]2C1`: 52%.
Next, `COc1cc(N2CC[C@@H]3O[C@@H](c4ccnc(C)n4)C[C@H]3C2)ncn1`: 45.8%; `CCc1nc(Nc2ccc(C(=O)NC)cc2)c2c(n1)c(C)nn2CC`: 18.85%.
Regarding `O=C(NC1CCc2ccccc2C1)C1CCN(Cc2ccco2)CC1` (centres undefined), the INHIBITION turned out to be 31%.
Next, `Cc1noc(C(C)N2CCN(CCOCC(F)(F)F)CC2)n1` (centres undefined): 12.85%; `Cc1cncc(C2CCN(Cc3cnc(C)nc3)CC2)n1`: 36.44%; `OCc1ccc(CN2CCC(n3cc(-c4ccc(F)cc4)nn3)CC2)o1`: -0.529%.
As for `Oc1ccccc1CN1CCC(n2cc(-c3ccc(F)cc3)nn2)CC1`, the INHIBITION is given as 55%.
Take `O=C(C1CCCO1)N1CCC(n2cc(-c3ccc(F)cc3)nn2)CC1` (centres undefined): the INHIBITION was -10.9%.
`Cc1ncc(CN2CCC(n3cc(-c4ccc(F)cc4)nn3)CC2)cn1`: the INHIBITION is on record as 53.8%.
Then `Cc1ccc(-c2cn(C3CCN(C(=O)[C@H]4CCCO4)CC3)nn2)cc1`, with 23.3%.
Next, `O=C(c1ccccn1)N1Cc2nccn2CC(CN2CCOCC2)C1` (centres undefined): 38.7%; `CNC(=O)CCc1cc(C2CCN(c3cnccn3)CC2)nc(C)n1`: 15.85%; `CN(C)Cc1cn2c(n1)CN(CC1CCCC1)CC2`: 29%.
Then `CCn1ccc(-c2cc(C(=O)O)n3nc(C(F)(F)F)c(Br)c3n2)n1`, with 11.2%; and `Cn1cccc1C(=O)NCc1ccnc(C2CCCOC2)n1` (centres undefined), with 39.8%.
As to `Cc1nc(C2CCCN2C(=O)CCCn2cccn2)no1` (centres undefined), the INHIBITION is recorded as -25.9%.
Then `CN(C)c1ncc(CNC2CC(=O)N(CCc3cccc(Cl)c3)C2)s1` (centres undefined), with 53.9%.
Then `CC(=O)N[C@@H]1CN(Cc2nc3ccccc3[nH]2)C[C@H]1c1ccc(C)o1`, with 39%; and `CC[C@H](C)[C@@H](CO)NC(C)Cc1ccc(Cl)cc1` (some centres undefined), with 71.2%.
Then `O=C(CCc1nc2ccccc2[nH]1)NC1CCOC2(CCOCC2)C1` (centres undefined), with 47.6%; and `CCOc1ccccc1CC(=O)N1C[C@@H](C(=O)O)[C@H](C2CC2)C1`, with 2.66%; and `CC(C)CN1CCC2(CCN(CC3CC3)CC2)C1=O`, with -7.24%.
As to `CCc1nnc(SCC(=O)N2C[C@H]3CC[C@@H](C2)N(CC=C(C)C)C3)[nH]1`, the INHIBITION turned out to be 26.7%.
Then `N#Cc1cc(C#N)c(SCC(=O)Nc2ccc(F)cc2)nc1N`, with 35.1%; and `O=C(O)[C@]12CCCN(Cc3cccs3)C[C@H]1CN(c1ncccn1)C2`, with -7.24%; and `Cc1nc2ccc(CN3CC4(CCOC4)CCC3=O)cc2[nH]1` (centres undefined), with 67.4%.
As for `CC(C)CN(CC(O)c1ccc(F)cc1)C(=O)c1cnsn1` (centres undefined), the INHIBITION is given as -24.9%.
Then `CCNC(=O)NCC1(CN2CCOCC2)CCCCC1`, with 11.9%; and `O=C(CSc1nnc(N2CCOCC2)s1)NC(=O)Nc1ccccc1`, with -1%.
As to `CCNC(=O)NC(C)c1nc(-c2ccc(Br)cc2)no1` (centres undefined), the INHIBITION is reported as 33.5%.
Take `CCOCCC(=O)NCC(C)c1ccsc1` (centres undefined): the INHIBITION was found to be 32%.
Next, `Cc1nc(O)cc(C2(C)CCCNC2)n1` (centres undefined): 1.4%; `Cc1cc(O)nc(C2CCCN(CCO)C2)n1` (centres undefined): -0.232%.
With `COc1ccc(CNC2CCCc3nc(N(C)C)ncc32)c(OC)c1` (centres undefined), the INHIBITION is 16.7%.
In the case of `NC(=O)CN1CCCC(C(=O)N2CCC(Oc3ncccn3)CC2)C1` (centres undefined), the INHIBITION is reported as 27.6%.
Then `Cn1c(=O)n(C)c2cc(NS(=O)(=O)Cc3cccc(F)c3)ccc21`, with 18.6%.
Turning to `Cc1nc(CNC2CC(=O)N(CCc3cccc(Cl)c3)C2)c[nH]1` (centres undefined), the INHIBITION is 43.4%.
In the case of `CCn1ccnc1CN1CCN(CCC(=O)NC2CCCCC2)CC1`, the INHIBITION came to -1.65%.
Then `CNc1nc(C(=O)N2C[C@@H]3CCN(C)[C@@H]3C2)cs1`, with 55%.
Consider `COc1cc(N2CCCC(CO)(Cc3ccccc3F)C2)ncn1` (centres undefined), for which the INHIBITION is 84.9%.
Take `Fc1cccc(-c2nc(CN3CCCC3Cn3cccn3)co2)c1` (centres undefined): the INHIBITION is on record as -14.6%.
For `Cc1cnn(C2CN(CCOc3ccccc3C#N)C2)c1`, the INHIBITION stood at 58.8%.
Then `COCCNc1c(C#N)c2c(c3nncn13)CN(C)CC2`, with 32.5%.
Then `CN(C)[C@@H]1CCN(C(=O)c2cccc(C#N)c2)[C@H]1Cc1cnn(C)c1`, with 27.6%; and `Cc1ccnc(OC[C@@]23CCO[C@@H]2CCN(c2ncc(F)cn2)C3)n1`, with 16.9%; and `CC[C@H](C)[C@@H](CO)NC(C)Cc1ccc(C)cc1` (some centres undefined), with 41.7%.
Then `O=C(c1ccc(CN2CCCCC2)cc1)N1Cc2cnn(CCO)c2C1`, with 30.3%; and `COCC1CN(c2ccc(C#N)c(Cl)c2)CCO1` (centres undefined), with 96.1%; and `O=C(c1cc(C2CCCCN2CCO)n[nH]1)N1CCOCC1` (centres undefined), with -0.902%.
`O=C1CCC2(CCOC2)CN1CCCOc1cccnc1` (centres undefined): the INHIBITION was -0.897%.
In the case of `COC(=O)C1Cc2nc[nH]c2CN1Cc1ccc(Sc2ncccn2)o1` (centres undefined), the INHIBITION is recorded as 35.7%.
Next, `N#Cc1ccc(CN2CCC(CN3CCOCC3)C2)cc1` (centres undefined): -11.9%; `c1coc(CN2Cc3ccnn3CC(COCC3CC3)C2)c1` (centres undefined): -47%; `CNC(=O)C1(N2CCC[C@H]2C(=O)NC2CCCCC2)CCOCC1`: -1.36%.
For the compound `Cc1nnc2n1CCN(C(C(N)=O)c1ccc(F)cc1)C2` (centres undefined), the INHIBITION was found to be 25.8%.
Next, `CN(C)C(=O)N1C[C@@H]2CC[C@H]1CN(C1Cc3ccccc3C1)C2`: -57.9%.
Then `Cc1ccc(NC(=O)c2n[nH]c(-n3cnnc3)n2)cc1`, with -5.59%; and `Cc1csc(N2CCCN(C(=O)c3csc(C)n3)CC2)n1`, with 37.9%; and `O=C(CCn1cncn1)NCC1CCCC1`, with 63.8%.
Next, `COCC(=O)N(Cc1ccc2cc[nH]c2c1)C1CC1`: 10.9%; `CC(C)n1ccc2cc(C(=O)Nc3nc[nH]n3)ccc21`: -22.4%; `CCOC1COC2(CCN(Cc3ccc4c(c3)OCO4)CC2)C1` (centres undefined): 24.9%.
For the compound `C=Cc1cccc(CN2C[C@@H]3CC[C@H]2CN(Cc2c(C)noc2C)C3)c1`, the INHIBITION is reported as -19.2%.
Next, `CC(Cn1cccn1)NC(=O)Nc1nncs1` (centres undefined): -39.7%; `CCCn1cnc(NC(=O)NCC2CCS(=O)(=O)C2)n1` (centres undefined): 42.6%; `Cc1cc(NC(=O)CCn2cncn2)no1`: 44.3%.
Next, `O=C1CCC(C(=O)Nc2cnn(-c3ccccc3Cl)c2)N1` (centres undefined): 19.7%; `COCC1CN(c2ccc(Cl)cc2C#N)CCO1` (centres undefined): 53.4%.
Then `O=C1COC2(CCN(C(=O)c3ccoc3)CC2)CN1Cc1ccccn1`, with -33.9%.
In the case of `CCCc1nc(NCC(=O)N2CCOCC2)c2c(n1)c(C)nn2CC`, the INHIBITION is 45.8%.
Next, `C=c1cc(C)oc1=C1NC(c2c(C)ncc3c2CCNC3)=NO1`: 49%; `Cc1ccccc1CN(C)C(=O)Cn1nc(-c2ccc(F)cc2)oc1=O`: 56.5%; `Cc1noc(C)c1CCC(=O)N1CCCN(Cc2cccs2)CC1`: 52%.
Then `O=C(CCn1cncn1)NCC(c1ccco1)N1CCCCC1` (centres undefined), with 3.73%; and `COc1ccc(C(=O)N2CCCC(C)C2)cc1F` (centres undefined), with 28.5%.
Take `Cc1cc(O)nc(C2CCN(C(=O)CO)CC2)n1`: the INHIBITION was 30.55%.
Then `CN1CC2(CCN(C(=O)c3cccnc3)CC2)c2cccc(F)c21`, with 31.5%; and `CC(CNC(=O)OC(C)(C)C)N(C)C(=O)COc1ccccc1C#N` (centres undefined), with 15.9%.
Next, `CN(C)C1CCN(Cc2cnc(S(C)(=O)=O)n2CC2CCCCC2)C1` (centres undefined): 81.6%.
Next, `CS(=O)(=O)N1CCCC(c2nc(-c3ccccc3)c[nH]2)C1` (centres undefined): 50.4%.
Consider `CCCc1ccc(S(=O)(=O)NC(=O)CCc2cscn2)cc1`, for which the INHIBITION is listed as 16.2%.
Next, `O=C(c1cnc2ccc(F)cc2c1NCc1ccco1)N1CCCC1`: 37.2%; `CC(C)CN1CCCC(c2nc(O)c3cc(F)ccc3n2)C1` (centres undefined): 20.1%; `COC[C@@H]1CCCN1C(=O)CCc1c(C)nn(C)c1C`: 8.7%.
Then `Cc1cc(-c2cc(N)c(=O)n(CC(=O)NC3CCCCC3)n2)c(C)o1`, with 13.835%; and `Cc1nn(C(=O)c2cccnc2)c(C)c1C`, with 64.6%.
For the compound `CC(=O)N1CCCC(c2nc(-c3ccccc3)c[nH]2)C1` (centres undefined), the INHIBITION is 16.6%.
For the compound `CCN(C(=O)NCc1ccccc1OC(F)F)C(C)c1cccnc1` (centres undefined), the INHIBITION was 50.1%.
Regarding `Cc1cc(C(=O)NCc2ccc(F)cc2)c2c(C3CCNC3)noc2n1` (centres undefined), the INHIBITION came out at 41.6%.
